Data as given in PubChem BioAssay (Tox21).
Unmarked numbers belong to inactive results. Results filed as inconclusive are left out. Entries that show only a call come without a potency. Calls of active or inactive are those of the source. Unless noted, the call rests on the fitted dose curve; in most records, active means well fitted curve in the direction sought with a large enough effect in the repeat runs; inconclusive means weak or mixed curves; inactive means no such curve, though single readings can be large; an effect the other way counts as inactive or inconclusive.

Legend:
[1] = qHTS assay for small molecules that induce genotoxicity in human embryonic kidney cells expressing luciferase-tagged ATAD5 (AID 651632); further: nearly all actives have a fitted effect of over 15% in size
How it was run: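 Genotoxicity read-out via ATAD5-luciferase: HEK293T cells, 16 hr compound incubation at 37C, Amplite detection.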

[2] = qHTS assay for small molecules that induce genotoxicity in human embryonic kidney cells expressing luciferase-tagged ATAD5 - cell viability (AID 651634; calls by dose curve; further: nearly all actives have a fitted effect of over 25% in size; further: potency means the concentration at half of the fitted maximal effect)
How it was run: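 Live-cell protease activity (CellTiter-Fluor, fluorescence) indicates viability. HEK293T cells with luciferase-tagged ATAD5; 15.5 hr compound treatment at 37C.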

[3] = qHTS assay for small molecule disruptors of the mitochondrial membrane potential (AID 720635); further: potency means the concentration at half of the fitted maximal effect
How it was run: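 HepG2 cells (2,000/well) attached overnight at 37C, then took compound for 1 hr at 37C, 5% CO2. Mito-MPS dye was added for 30 min; fluorescence was read at 490/535 nm (monomers) and 540/590 nm (aggregates).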

[4] = qHTS assay to test for compound auto fluorescence at 590 nm (red) in HepG2 cells (AID 720674)
How it was run: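 Intrinsic compound fluorescence in the red window (Ex/Em 540/590 nm) is measured in attached HepG2 cells exposed for 1 hr, DMSO vehicle as baseline, benchmarked to Rose Bengal sodium.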

[5] = qHTS assay to test for compound auto fluorescence at 535 nm (green) in HepG2 cells (AID 720675)
[6] = qHTS assay to test for compound auto fluorescence at 460 nm (blue) in HEK293 cells (AID 720678)
How it was run: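 After cell attachment (4-5 hr, 37C), compounds were pinned onto HEK293 monolayers in 10% dialyzed FBS medium. The blue channel (405/460 nm) was read following overnight culture. Equivalency was calculated against triamterene.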

[7] = qHTS assay to test for compound auto fluorescence at 590 nm (red) in HEK293 cells (AID 720679)
How it was run: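 Plates of HEK293 cells (10% dialyzed FBS) are treated with 23 nL compound or DMSO vehicle after a 4-5 hr attachment period, incubated overnight at 37C, and read for red fluorescence at 540/590nm.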

[8] = qHTS assay to test for compound auto fluorescence at 535 nm (green) in HEK293 cells (AID 720680)
[9] = qHTS assay to test for compound auto fluorescence at 460 nm (blue) in HEK293 cell free culture (AID 720681)
How it was run: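 Test compounds were pinned into cell-free culture medium (DMEM with 10% FBS) and fluorescence was read directly at Ex/Em 405/460 nm. Signals were expressed as fluorescence equivalents of triamterene, with DMSO vehicle as control.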

[10] = qHTS assay to test for compound auto fluorescence at 535 nm (green) in HEK293 cell free culture (AID 720682)
How it was run: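 Compounds were pin-transferred into cell-free DMEM with 10% FBS, and green fluorescence was read at excitation 485 nm and emission 535 nm. Intensities were expressed as fluorescein-equivalent values.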

[11] = qHTS assay to test for compound auto fluorescence at 590 nm (red) in HEK293 cell free culture (AID 720683)
How it was run: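 Tox21 10K library compounds were pinned into cell-free DMEM with 10% FBS and fluorescence was read at excitation 540 nm. Activity is expressed as Rose Bengal sodium equivalency.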

[12] = qHTS assay to test for compound auto fluorescence at 590 nm (red) in HepG2 cell free culture (AID 720684)
How it was run: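 Measured in medium alone (MEM containing 10% FBS) following pintool addition of compound; emission at 590 nm with 540 nm excitation, referenced to Rose Bengal sodium.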

[13] = qHTS assay to test for compound auto fluorescence at 460 nm (blue) in HepG2 cell free culture (AID 720685)
How it was run: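 Compound (23 nL) or DMSO pinned into cell-free MEM with 10% FBS; blue fluorescence read at 405/460 nm excitation/emission, expressed as auto-fluorescence equivalency to triamterene.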

[14] = qHTS assay to test for compound auto fluorescence at 535 nm (green) in HepG2 cell free culture (AID 720686)
[15] = qHTS assay to test for compound auto fluorescence at 460 nm (blue) in HepG2 cells (AID 720687)
How it was run: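 Cells (2,000/well in MEM with 10% FBS) attached overnight at 37 C, then were exposed to compound or DMSO for 1 hr at 37 C, 5% CO2. Fluorescence read at Ex/Em 405/460 nm, expressed as triamterene-equivalent signal.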

[16] = qHTS assay for small molecule agonists of the p53 signaling pathway - cell viability (AID 651633; calls by dose curve; further: nearly all actives have a fitted effect of over 30% in size; further: potency means the concentration at half of the fitted maximal effect)
How it was run: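 p53RE-bla cells, seeded at 4,000 per well and rested 5 h at 37 C/5% CO2, received compounds in DMSO for 16 h at 37 C. CellTiter-Glo was then added, and luminescence was read after 30 min at room temperature to gauge cytotoxicity.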

[17] = biological target: Glucocorticoid receptor (Homo sapiens) (UniProt P04150); assay: qHTS assay to identify small molecule agonists of the glucocorticoid receptor (GR) signaling pathway (AID 720691; active means well fitted activation curve with a large enough effect in the signal ratio in the repeat runs, not every such curve was filed as active; the % refers to the signal ratio)
Sequence of Glucocorticoid receptor (Homo sapiens) (P04150 whole entry, looked up): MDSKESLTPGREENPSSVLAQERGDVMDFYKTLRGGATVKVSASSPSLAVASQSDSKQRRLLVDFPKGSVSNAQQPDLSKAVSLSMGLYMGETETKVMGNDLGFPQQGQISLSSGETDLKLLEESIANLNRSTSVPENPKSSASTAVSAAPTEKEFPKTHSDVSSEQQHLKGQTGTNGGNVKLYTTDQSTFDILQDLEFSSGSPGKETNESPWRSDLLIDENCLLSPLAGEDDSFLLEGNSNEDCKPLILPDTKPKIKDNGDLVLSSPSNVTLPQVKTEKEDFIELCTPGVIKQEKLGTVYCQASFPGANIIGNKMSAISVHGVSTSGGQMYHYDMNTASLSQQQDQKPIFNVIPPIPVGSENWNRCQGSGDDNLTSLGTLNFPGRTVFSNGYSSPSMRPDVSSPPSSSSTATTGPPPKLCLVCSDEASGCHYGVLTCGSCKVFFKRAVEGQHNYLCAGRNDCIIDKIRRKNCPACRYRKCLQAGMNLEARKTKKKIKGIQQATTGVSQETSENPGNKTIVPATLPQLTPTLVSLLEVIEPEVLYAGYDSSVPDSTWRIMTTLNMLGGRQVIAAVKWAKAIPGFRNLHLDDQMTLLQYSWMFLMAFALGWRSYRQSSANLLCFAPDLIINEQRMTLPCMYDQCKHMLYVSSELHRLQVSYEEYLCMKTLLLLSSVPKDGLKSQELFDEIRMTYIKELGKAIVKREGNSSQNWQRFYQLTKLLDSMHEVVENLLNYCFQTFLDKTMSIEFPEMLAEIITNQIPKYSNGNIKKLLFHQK
How it was run: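 Beta-lactamase reporter activity, read as fluorescence intensity, was measured in GR-bla HeLa cells exposed to compounds for 18 h at 37 C and then loaded with LiveBLAzer B/G FRET substrate for 2 h at room temperature.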

[18] = biological target: Glucocorticoid receptor (Homo sapiens) (UniProt P04150); assay: qHTS assay to identify small molecule antagonists of the glucocorticoid receptor (GR) signaling pathway (AID 720692; active means well fitted inhibition curve with a large enough effect in the signal ratio in the repeat runs, not every such curve was filed as active; the % refers to the signal ratio; further: potency means the concentration at half of the fitted maximal effect)
How it was run: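 Fluorescence from cleaved LiveBLAzer B/G FRET substrate reports GRE-driven beta-lactamase in HeLa cells; compounds are tested against 5 nM dexamethasone (final) over 18 h at 37 C, substrate incubation 2 h at room temperature.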

[19] = qHTS assay for small molecule disruptors of the mitochondrial membrane potential - cell viability (AID 720634; calls by dose curve; further: nearly all actives have a fitted effect of over 20% in size; further: potency means the concentration at half of the fitted maximal effect)
How it was run: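 Human hepatoma HepG2 cells were treated for 1 hr with test chemicals, then given m-MPI dye and CellTiter-Glo. Cell viability reflects luminescence proportional to cellular ATP.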

Oc1ccc(C(=C(Cl)Cl)c2ccc(O)cc2)cc1
Potency [1]: inactive
Potency [2]: inactive
Potency [3]: 17.2 µM (active)
outcome [4]: inactive
outcome [5]: inactive
Potency [6]: inactive
outcome [7]: inactive
outcome [8]: inactive
Potency [9]: inactive
outcome [10]: inactive
outcome [11]: inactive
outcome [12]: inactive
Potency [13]: inactive
outcome [14]: inactive
Potency [15]: inactive

CC(C)(C)C(O)/C(=C\c1ccc(Cl)cc1Cl)n1cncn1 (stereo not drawn)
Potency [1]: inactive
Potency [16]: inactive
Potency [3]: 10.4 µM (active)
outcome [4]: inactive
outcome [5]: inactive
Potency [6]: inactive
outcome [7]: inactive
outcome [8]: inactive
Potency [9]: inactive
outcome [10]: inactive
outcome [11]: inactive
outcome [12]: inactive
Potency [13]: inactive
outcome [14]: inactive
Potency [15]: inactive
Potency [17]: inactive
Potency [18]: 59.3 µM (active)

CC(C)CC(C)Nc1ccc(Nc2ccccc2)cc1 (stereo not drawn)
Potency [1]: inactive
Potency [16]: 53.5 µM (active)
Potency [19]: 23.9 µM (active)
Potency [3]: 13.4 µM (active)
outcome [4]: inactive
outcome [5]: inactive
Potency [6]: inactive
outcome [8]: inactive
Potency [9]: inactive
outcome [10]: inactive
outcome [11]: inactive
outcome [12]: inactive
Potency [13]: inactive
outcome [14]: inactive
Potency [15]: inactive

CCCCCCCCCCCCCCC(Br)C(=O)O (stereo not drawn)
Potency [1]: inactive
Potency [16]: 54.5 µM (active)
Potency [19]: inactive
outcome [4]: inactive
outcome [5]: inactive
Potency [6]: inactive
outcome [8]: inactive
Potency [9]: inactive
outcome [10]: inactive
outcome [11]: inactive
outcome [12]: inactive
Potency [13]: inactive
outcome [14]: inactive
Potency [15]: inactive

Oc1c(Br)c(Br)c(Br)c(Br)c1Br
Potency [1]: inactive
Potency [16]: 17.3 µM (active)
Potency [19]: inactive
Potency [3]: 2.45 µM (active)
outcome [4]: inactive
outcome [5]: inactive
Potency [6]: inactive
outcome [7]: inactive
outcome [8]: inactive
Potency [9]: inactive
outcome [10]: inactive
outcome [11]: inactive
outcome [12]: inactive
Potency [13]: inactive
outcome [14]: inactive
Potency [15]: inactive
Potency [17]: inactive
Potency [18]: 13.9 µM (active)

Oc1ccc(C2(c3ccc(O)cc3)CCCCC2)cc1
Potency [1]: inactive
Potency [2]: inactive
Potency [19]: inactive
Potency [3]: 16.3 µM (active)
outcome [4]: inactive
outcome [5]: inactive
Potency [6]: inactive
outcome [7]: inactive
outcome [8]: inactive
Potency [9]: inactive
outcome [10]: inactive
outcome [11]: inactive
outcome [12]: inactive
Potency [13]: inactive
outcome [14]: inactive
Potency [15]: inactive

CC(=O)C(Cl)(Cl)Cl
Potency [1]: inactive
Potency [16]: inactive
Potency [19]: 0.209 µM (active)
Potency [3]: 0.743 µM (active)
outcome [4]: inactive
outcome [5]: inactive
Potency [6]: inactive
outcome [8]: inactive
Potency [9]: inactive
outcome [10]: inactive
outcome [11]: inactive
outcome [12]: inactive
Potency [13]: inactive
outcome [14]: inactive
Potency [15]: inactive
Potency [17]: inactive

O=C(O)COc1nc(Cl)c(Cl)cc1Cl
Potency [1]: inactive
Potency [16]: inactive
Potency [19]: inactive
Potency [3]: 19.8 µM (active)
outcome [4]: inactive
outcome [5]: inactive
Potency [6]: inactive
outcome [8]: inactive
Potency [9]: inactive
outcome [10]: inactive
outcome [11]: inactive
outcome [12]: inactive
Potency [13]: inactive
outcome [14]: inactive
Potency [15]: inactive
Potency [17]: inactive

CC(C)[C@H](C(=O)OC(C#N)c1cccc(Oc2ccccc2)c1)c1ccc(OC(F)F)cc1 (stereo partly drawn)
Potency [1]: inactive
Potency [2]: inactive
Potency [3]: 17.2 µM (active)
outcome [4]: inactive
outcome [5]: inactive
Potency [6]: inactive
outcome [7]: inactive
outcome [8]: inactive
Potency [9]: inactive
outcome [10]: inactive
outcome [11]: inactive
outcome [12]: inactive
Potency [13]: inactive
outcome [14]: inactive
Potency [15]: inactive

O=C(NC(=O)c1c(F)cccc1F)Nc1cc(Cl)c(OC(F)(F)C(F)F)c(Cl)c1
Potency [1]: inactive
Potency [16]: inactive
Potency [19]: inactive
Potency [3]: 19.3 µM (active)
outcome [4]: inactive
outcome [5]: inactive
Potency [6]: inactive
outcome [7]: inactive
outcome [8]: inactive
Potency [9]: inactive
outcome [10]: inactive
outcome [11]: inactive
outcome [12]: inactive
Potency [13]: inactive
outcome [14]: inactive
Potency [15]: inactive
Potency [18]: inactive

Clc1ccc(CSC(Cn2ccnc2)c2ccc(Cl)cc2Cl)cc1 (stereo not drawn)
Potency [1]: inactive
Potency [2]: inactive
Potency [19]: inactive
fluorescence, relative to Rose Bengal [4]: -0.0239% [at 18.6 µM]
fluorescence, % of fluorescein control [5]: -0.0068% [at 18.6 µM]
fluorescence, % of triamterene [6]: -0.071% [at 18.6 µM]
fluorescence, % of fluorescein [8]: -0.0144% [at 18.6 µM]
fluorescence, % of fluorescent control [9]: 0.0923% [at 18.6 µM]
activity change [10]: -0.0182% [at 18.6 µM]
fluorescence, % of fluorescent control [11]: 0.289% [at 18.6 µM]
fluorescence, % of Rose Bengal [12]: -0.065% [at 18.6 µM]
fluorescence, % of fluorescent control [13]: 0.0769% [at 18.6 µM]
fluorescence, % of fluorescein control [14]: -0.107% [at 18.6 µM]
fluorescence, % of fluorescent control [15]: 0.0355% [at 18.6 µM]

OC(c1ccc(Cl)cc1)(c1ccc(Cl)cc1)C(Cl)(Cl)Cl
Potency [1]: inactive
Potency [16]: 61.1 µM (active)
Potency [3]: 6.11 µM (active)
outcome [4]: inactive
outcome [5]: inactive
Potency [6]: inactive
outcome [7]: inactive
outcome [8]: inactive
Potency [9]: inactive
outcome [10]: inactive
outcome [12]: inactive
Potency [13]: inactive
outcome [14]: inactive
Potency [15]: inactive

O=C(CCl)Nc1ccccc1
Potency [1]: inactive
Potency [2]: 48.6 µM (active)
Potency [19]: inactive
outcome [4]: inactive
outcome [5]: inactive
Potency [6]: inactive
outcome [8]: inactive
Potency [9]: inactive
outcome [10]: inactive
outcome [11]: inactive
outcome [12]: inactive
Potency [13]: inactive
outcome [14]: inactive
Potency [15]: inactive

ClC1=C(Cl)[C@]2(Cl)[C@@H]3[C@@H]4C[C@@H]([C@H]5O[C@@H]45)[C@@H]3[C@@]1(Cl)C2(Cl)Cl
Potency [1]: inactive
Potency [16]: 30.6 µM (active)
Potency [3]: 19.3 µM (active)
outcome [4]: inactive
outcome [5]: inactive
Potency [6]: inactive
outcome [7]: inactive
outcome [8]: inactive
Potency [9]: inactive
outcome [10]: inactive
outcome [11]: inactive
outcome [12]: inactive
Potency [13]: inactive
outcome [14]: inactive
Potency [15]: inactive
Potency [17]: inactive
Potency [18]: 36.7 µM (active)
